Reference: PubChem BioAssay (NCATS)
Where “and” joins values, the source holds several entries; their conditions need not be identical. Equal entries are not always repeated. Inconclusive results are not listed. Calls of active or inactive are those of the source. Unless noted, calls come from the whole dose curve; as a rule, active = well fitted curve in the direction sought with a large enough effect; inconclusive = small, poorly fitted or top-dose-only effect, or another doubt; inactive = no such curve, though single readings can be large; an effect the other way counts as inactive or inconclusive.

Columns and labels:
[1] = biological target: Cytochrome P450 1A2 (Homo sapiens) (UniProt P05177); test: p450-cyp1a2 (AID 410; calls by dose curve; note: potency is the fitted concentration of half-maximal effect;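 for activity change, negative = inhibition: -100% = full effect of reference inhibitor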)
Outline: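 Inhibition was calculated relative to 57 uM furafylline (full inhibition). The reaction used human CYP1A2 at 20nM with Luciferin-ME at its Km, 100uM, driven by an NADPH-regenerating system for 60 min at room temperature.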

[2] = biological target: Glucocorticoid receptor (Homo sapiens) (UniProt P04150); test: GR-GFP Redistribution (AID 450;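 active = compounds whose dose series gives a full or clear partial fitted curve of increased nuclear translocation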; note: potency is the fitted concentration of half-maximal effect); details: U2OS GR-GFP nuclear translocation, laser cytometry, 2 h
[3] = biological target: Glucocorticoid receptor (Homo sapiens) (UniProt P04150); test: GR-EFC Redistribution (AID 451; calls by dose curve; note: potency is the fitted concentration of half-maximal effect); details: CHO-K1 GR-EFC translocation, beta-gal luminescence, 2 h
Outline: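 CHO-K1 cells stably expressing nuclear-localized β-gal enzyme acceptor and GR fused C-terminally to the enzyme donor fragment; ligand-driven nuclear translocation restores β-gal by complementation. Compounds titrated up to 46 uM final, 2 h at 37 °C; luminescence read.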

[4] = biological target: Mitogen-activated protein kinase 10 (Mus musculus) (UniProt Q61831); test: JNK3 AlphaScreen Assay (AID 530; active = well fitted curve in either direction with a large enough effect, not every such curve was filed as active;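 note: kinase came from lysate of stimulated human HepG2 cells; signal reports phosphorylation of biotinylated GST-cJun 1-79 at Ser73 with 10 µM ATP; % is set by controls: 0 for no effect and ±100 for the full control effect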)
Outline: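 JNK3 came from HepG2 lysates pre-activated with IL-1beta and TNF-alpha and phosphorylated biotinylated GST-cJun (1-79) at 10 uM ATP, pH 7.6, room temperature. Compounds were titrated. AlphaScreen signal used anti-phospho-cJun (Ser73) antibody.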

[5] = biological target: 3',5'-cyclic-AMP phosphodiesterase 4B (Homo sapiens) (UniProt Q07343); test: qHTS Assay for Inhibitors of PDE-IV (AID 607; active = well fitted activation curve with a large enough effect in the main read-out, with a control signal flat, not every such curve was filed as active; note: % of control where 0% means no effect)
Outline: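 ACTOne HEK293 cells carry a modified cAMP-gated CNG channel and express endogenous PDE4; plated 1000 cells/well, compounds up to 22.9 uM final. Membrane-potential dye fluorescence (ex 535/em 590) was read; parental cells received 10 uM forskolin + 100 uM RO 20-1724.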

[6] = biological target: Cytochrome P450 3A4 (Homo sapiens) (UniProt P08684); test: qHTS Assay for Activators of Cytochrome P450 3A4 (AID 885); note: nearly all actives have a fitted effect of over 65% in size
Outline: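 20nM CYP3A4 + 25uM Luciferin-PPXE (=KM), 200mM KPO4; cpd 10 min RT; NADPH regen, 60 min RT; stop w/ detection buffer, 20 min; luminescence. Normalized to 57 uM ketoconazole.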

[7] = qHTS Assay for Lipid Storage Modulators (AID 1519; calls by dose curve); details: Drosophila S3 cells, BODIPY lipid droplet/cell ratio, laser cytometry, cells loaded with oleic acid
Outline: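 Cells seeded at 5,000 per well were treated with compounds over a concentration series and loaded with oleic acid (400 uM, as added). Lipid droplet fluorescence (488 nm excitation, 500-530 nm channel) was read by laser-scanning cytometry and normalized to 20 uM Triacsin C.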

[8] = biological target: Ubiquitin carboxyl-terminal hydrolase 1 (Homo sapiens) (UniProt O94782); test: Inhibitors of USP1/UAF1: Pilot qHTS (AID 504865);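 note: rhodamine fluorescence freed from ubiquitin-rhodamine substrate followed over time; top concentration of the series differs between compounds; % is set by controls: 0 for no effect and ±100 for the full control effect; nearly all actives have a fitted effect of over 35% in size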
Outline: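 Enzyme-free wells gave the negative control, while test wells held 1nM USP1/UAF1 preincubated with compound for 15 min at room temperature. Ub-Rho at 150nM final started the reaction, and fluorescence at 480/540 nm was recorded kinetically.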

[9] = biological target: DNA dC->dU-editing enzyme APOBEC-3G (Homo sapiens) (UniProt Q9HC16); test: qHTS for inhibitors of Vif-A3G interactions: Validation (AID 588379); note: 0% is about no effect
Outline: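 HeLa cells stably expressing Vif and A3G-eYFP, 700 cells/well, incubated overnight at 37 deg C, then exposed to compound overnight at 37 deg C. Inhibition of Vif-mediated degradation read as increased yellow fluorescence (Ex 488/Em 500-530) by laser-scanning cytometry.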

[10] = system: Zika virus NS2B-NS3 protease; test: Primary screen GU AMC qHTS for Zika virus inhibitors (AID 1347154);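 note: 0% = no-inhibitor control and -100% = no-enzyme control; nearly all actives have a fitted effect of over 70% in size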
Outline: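 Unlinked Zika NS2B hydrophilic domain/NS3 protease domain noncovalent complex (25 nM final) in 10 mM Tris-HCl pH 8.0, 0.01% Tween 20, with AMC peptide substrate. Fluorescence (ex 340, em 450 nm) change over 15 min, room temperature; percent inhibition fitted to 4-parameter Hill equation.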

[11] = Primary qHTS for small molecule stabilizers of the endoplasmic reticulum resident proteome: Secreted ER Calcium Modulated Protein (SERCaMP) assay (AID 1508630); note: % is set by controls: 0 for no effect and ±100 for the full control effect
Outline: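 GLuc-SERCaMP-expressing SH-SY5Y cells, pretreated 16 h with compound, are challenged with thapsigargin to empty ER calcium stores; after 4 h, coelenterazine is added directly to the medium and luminescence is imaged.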

[12] = biological target: Cytochrome P450 2C9 (Homo sapiens) (UniProt P11712); test: qHTS Assay for Inhibitors and Substrates of Cytochrome P450 2C9 (AID 883); note: potency is the fitted concentration of half-maximal effect; nearly all actives have a fitted effect of over 60% in size
Outline: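 A luminogenic readout tracked human CYP2C9 (10nM) converting deoxyluciferin (100uM, at KM) in 25mM KPO4 during 60 min at 37C with regenerated NADPH. Values normalized to 57uM sulphaphenazole as complete inhibition.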

[13] = AP1 Signaling Pathway (AID 357; active = well fitted curve in either direction with a large enough effect, not every such curve was filed as active; note: % is set by controls: 0 for no effect and ±100 for the full control effect); details: ME-180 AP-1-bla reporter, EGF-induced, beta-lactamase ratio, 5 h
Outline: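 ME-180 cells with beta-lactamase reporter under AP-1 response element, stimulated with EC50 EGF; compounds tested in titration series, 5 h at 37 °C. CCF4 substrate added 2.5 h at room temperature; 460/530 nm emission ratio gave %activity and AC50.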

[14] = NFAT Signaling Pathway (AID 444; active = well fitted curve in either direction with a large enough effect, not every such curve was filed as active;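 note: carbachol stimulus at about its EC50 of 1 µM final; % is set by controls: 0 for no effect and ±100 for the full control effect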); details: Jurkat NFAT-bla M1, carbachol, beta-lactamase ratio, 5 h
Outline: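 Jurkat cells carrying an NFAT-driven β-lactamase reporter and co-transfected muscarinic M1 receptor were treated with compound plus carbachol (1 uM final, an EC50 level) for 5 h at 37 °C. CCF4 loading followed for 1 h at RT; 460/530 nm ratio gave %activity.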

[15] = Stat Signaling Pathway (AID 446; active = well fitted curve in either direction with a large enough effect, not every such curve was filed as active); details: ME-180 SIE beta-lactamase reporter, IL-6 stimulated, 5 h
Outline: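 ME-180 SIE-bla cells; overnight plating; cpd + IL-6 40 pM, 5 h, 37 C; LiveBLAzer 2.5 h RT; 460/530 nm emission ratio. Normalized to 300 pM IL-6 and 125 nM JAK inhibitor controls.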

[16] = biological target: Guanine nucleotide-binding protein G(i) subunit alpha-1 (Homo sapiens) (UniProt P63096); test: qHTS Assay for Inhibitors of RGS12 GoLoco Motif Activity (Green Fluorophore) (AID 879);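 note: 0% = labeled peptide with Gαi1 and full inhibition = labeled peptide alone without protein; negative values mean loss of peptide binding seen as reduced polarization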
Outline: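 Fluorescence polarization assay: 50 nM Gαi1 with 10 nM FITC-labeled RGS12 GoLoco peptide in 10 mM Tris pH 7.5, 150 mM NaCl, 0.1 mM GDP, 0.05% NP40, 10 min at room temperature with compound.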

[17] = biological target: Pyruvate kinase PKM (Homo sapiens) (UniProt P14618); test: qHTS Assay for Activators of Human Muscle Pyruvate Kinase (AID 954; active = well fitted curve in the direction sought with a large enough effect, not every such curve was filed as active;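 note: 0% = uninhibited enzyme and -100% = no enzyme or full thiadiazolimine inhibition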)
Outline: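 Luminescence from a luciferase ATP-detection/stop reagent reported PKM2 activity. Reactions contained 0.1 nM purified human enzyme, 0.5 mM PEP, 0.1 mM ADP and 7 mM MgCl2 at pH 7.2, run 1 h at RT.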

[18] = biological target: Alpha-galactosidase A (Homo sapiens) (UniProt P06280); test: Counterscreen for Glucocerebrosidase Inhibitors: qHTS Assay for Human alpha-Galactosidase at pH 4.5 (AID 992); note: 0% is about no effect
Outline: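 Enzyme at 2 nM final was combined with compound (0.7 nM to 77 uM) and 80 uM 4-methylumbelliferyl alpha-D-galactopyranoside in 50 mM citric acid, 0.005% Tween-20, pH 4.5. After 20 min at room temperature, fluorescence was read (Ex 365/Em 440 nm); AC50 came from Hill fits.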

[19] = biological target: alpha-glucosidase (Oryza sativa, rice) (UniProt Q653V4); test: Counterscreen for Glucocerebrosidase Inhibitors: qHTS Assay for Rice alpha-Glucosidase at pH 5.0 (AID 997);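 note: 0% = full activity with enzyme and -100% = basal without enzyme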
Outline: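 Rice alpha-glucosidase (4 nM final) with 400 uM 4-methylumbelliferyl-alpha-D-glucopyranoside in citrate buffer pH 5.0, 20 min at room temperature, stopped at pH 10; fluorescence 365/440 nm, compounds 0.7 nM–77 uM, AC50 from Hill fits.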

[20] = measured here: cell count channel max response
[21] = measured here: lipid channel max response

Sequence of Glucocorticoid receptor (Homo sapiens) (P04150 whole entry, looked up, the tested form may be a part): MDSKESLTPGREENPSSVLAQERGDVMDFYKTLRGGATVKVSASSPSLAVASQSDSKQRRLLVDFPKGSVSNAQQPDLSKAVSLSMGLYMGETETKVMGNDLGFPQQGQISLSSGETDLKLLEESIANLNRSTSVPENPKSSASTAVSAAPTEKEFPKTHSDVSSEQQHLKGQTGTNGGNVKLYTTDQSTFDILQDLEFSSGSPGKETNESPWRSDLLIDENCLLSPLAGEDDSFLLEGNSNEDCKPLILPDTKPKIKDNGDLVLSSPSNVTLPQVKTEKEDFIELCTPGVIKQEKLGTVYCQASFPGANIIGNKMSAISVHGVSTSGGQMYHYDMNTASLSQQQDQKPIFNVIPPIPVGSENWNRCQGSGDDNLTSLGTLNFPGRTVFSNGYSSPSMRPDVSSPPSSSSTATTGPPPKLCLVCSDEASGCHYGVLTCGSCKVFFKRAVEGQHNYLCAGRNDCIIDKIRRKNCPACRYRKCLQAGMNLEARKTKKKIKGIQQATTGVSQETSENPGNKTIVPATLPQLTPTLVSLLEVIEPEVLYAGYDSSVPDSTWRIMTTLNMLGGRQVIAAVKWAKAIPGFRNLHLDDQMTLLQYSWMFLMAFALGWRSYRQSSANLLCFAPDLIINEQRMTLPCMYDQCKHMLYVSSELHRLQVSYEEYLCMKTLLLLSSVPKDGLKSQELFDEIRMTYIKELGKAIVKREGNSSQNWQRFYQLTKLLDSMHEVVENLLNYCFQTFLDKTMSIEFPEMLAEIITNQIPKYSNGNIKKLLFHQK
Sequence of 3',5'-cyclic-AMP phosphodiesterase 4B (Homo sapiens) (Q07343 whole entry, looked up): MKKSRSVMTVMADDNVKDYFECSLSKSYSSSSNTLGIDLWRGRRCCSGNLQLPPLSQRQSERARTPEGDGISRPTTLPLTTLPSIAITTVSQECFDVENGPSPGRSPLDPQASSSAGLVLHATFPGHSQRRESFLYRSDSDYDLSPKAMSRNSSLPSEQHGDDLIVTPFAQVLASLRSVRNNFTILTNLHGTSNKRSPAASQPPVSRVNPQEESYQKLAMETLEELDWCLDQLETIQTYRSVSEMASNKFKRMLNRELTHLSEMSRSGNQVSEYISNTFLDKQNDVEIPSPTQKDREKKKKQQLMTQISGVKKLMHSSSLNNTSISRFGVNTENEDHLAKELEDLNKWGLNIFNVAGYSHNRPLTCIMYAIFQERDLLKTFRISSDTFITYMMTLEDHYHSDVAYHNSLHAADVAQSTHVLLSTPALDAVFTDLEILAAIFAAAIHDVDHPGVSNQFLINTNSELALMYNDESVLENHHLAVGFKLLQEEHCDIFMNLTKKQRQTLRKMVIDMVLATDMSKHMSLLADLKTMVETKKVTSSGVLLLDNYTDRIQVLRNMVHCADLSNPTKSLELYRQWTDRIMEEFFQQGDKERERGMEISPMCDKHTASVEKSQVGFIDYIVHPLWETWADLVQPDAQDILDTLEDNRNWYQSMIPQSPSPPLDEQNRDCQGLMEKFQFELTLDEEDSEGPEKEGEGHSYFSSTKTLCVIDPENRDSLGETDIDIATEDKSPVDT
Sequence of Cytochrome P450 3A4 (Homo sapiens) (P08684 whole entry, looked up): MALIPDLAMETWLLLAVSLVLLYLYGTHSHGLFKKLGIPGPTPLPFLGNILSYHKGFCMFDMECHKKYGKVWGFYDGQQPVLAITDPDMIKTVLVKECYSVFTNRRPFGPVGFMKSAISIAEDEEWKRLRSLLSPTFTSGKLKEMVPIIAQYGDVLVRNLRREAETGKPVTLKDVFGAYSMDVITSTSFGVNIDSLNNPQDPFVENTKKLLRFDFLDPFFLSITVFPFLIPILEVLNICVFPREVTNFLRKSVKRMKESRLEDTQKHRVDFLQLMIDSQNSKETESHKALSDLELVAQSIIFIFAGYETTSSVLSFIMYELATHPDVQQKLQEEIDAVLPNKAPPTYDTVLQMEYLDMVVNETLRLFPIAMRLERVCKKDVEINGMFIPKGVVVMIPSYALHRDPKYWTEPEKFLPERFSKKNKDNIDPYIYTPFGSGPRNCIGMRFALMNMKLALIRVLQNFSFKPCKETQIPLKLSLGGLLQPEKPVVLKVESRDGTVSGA
Sequence of DNA dC->dU-editing enzyme APOBEC-3G (Homo sapiens) (Q9HC16 whole entry, looked up): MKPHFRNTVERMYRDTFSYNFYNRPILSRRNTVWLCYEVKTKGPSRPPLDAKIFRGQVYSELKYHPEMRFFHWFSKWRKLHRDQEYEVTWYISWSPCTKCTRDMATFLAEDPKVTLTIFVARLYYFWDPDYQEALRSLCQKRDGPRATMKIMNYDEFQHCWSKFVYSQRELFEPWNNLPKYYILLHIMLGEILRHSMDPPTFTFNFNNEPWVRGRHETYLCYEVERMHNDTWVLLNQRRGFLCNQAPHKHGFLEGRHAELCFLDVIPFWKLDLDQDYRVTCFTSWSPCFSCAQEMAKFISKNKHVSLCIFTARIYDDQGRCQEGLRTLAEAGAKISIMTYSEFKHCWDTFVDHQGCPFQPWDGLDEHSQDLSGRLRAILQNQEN
Sequence of Cytochrome P450 1A2 (Homo sapiens) (P05177 whole entry, looked up): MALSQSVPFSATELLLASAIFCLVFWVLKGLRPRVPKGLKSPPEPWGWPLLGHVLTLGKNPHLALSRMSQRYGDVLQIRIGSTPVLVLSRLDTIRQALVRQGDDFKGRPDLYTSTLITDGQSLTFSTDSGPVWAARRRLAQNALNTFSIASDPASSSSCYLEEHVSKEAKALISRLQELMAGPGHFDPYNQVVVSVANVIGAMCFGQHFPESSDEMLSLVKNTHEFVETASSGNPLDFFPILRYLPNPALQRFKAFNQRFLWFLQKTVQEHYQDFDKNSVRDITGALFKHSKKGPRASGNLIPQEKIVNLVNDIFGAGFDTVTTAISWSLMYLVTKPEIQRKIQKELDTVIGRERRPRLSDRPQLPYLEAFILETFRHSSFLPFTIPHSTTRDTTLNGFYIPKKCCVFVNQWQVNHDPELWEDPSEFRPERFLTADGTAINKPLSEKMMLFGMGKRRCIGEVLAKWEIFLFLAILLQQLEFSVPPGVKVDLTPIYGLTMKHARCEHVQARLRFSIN
Sequence of Ubiquitin carboxyl-terminal hydrolase 1 (Homo sapiens) (O94782 whole entry, looked up): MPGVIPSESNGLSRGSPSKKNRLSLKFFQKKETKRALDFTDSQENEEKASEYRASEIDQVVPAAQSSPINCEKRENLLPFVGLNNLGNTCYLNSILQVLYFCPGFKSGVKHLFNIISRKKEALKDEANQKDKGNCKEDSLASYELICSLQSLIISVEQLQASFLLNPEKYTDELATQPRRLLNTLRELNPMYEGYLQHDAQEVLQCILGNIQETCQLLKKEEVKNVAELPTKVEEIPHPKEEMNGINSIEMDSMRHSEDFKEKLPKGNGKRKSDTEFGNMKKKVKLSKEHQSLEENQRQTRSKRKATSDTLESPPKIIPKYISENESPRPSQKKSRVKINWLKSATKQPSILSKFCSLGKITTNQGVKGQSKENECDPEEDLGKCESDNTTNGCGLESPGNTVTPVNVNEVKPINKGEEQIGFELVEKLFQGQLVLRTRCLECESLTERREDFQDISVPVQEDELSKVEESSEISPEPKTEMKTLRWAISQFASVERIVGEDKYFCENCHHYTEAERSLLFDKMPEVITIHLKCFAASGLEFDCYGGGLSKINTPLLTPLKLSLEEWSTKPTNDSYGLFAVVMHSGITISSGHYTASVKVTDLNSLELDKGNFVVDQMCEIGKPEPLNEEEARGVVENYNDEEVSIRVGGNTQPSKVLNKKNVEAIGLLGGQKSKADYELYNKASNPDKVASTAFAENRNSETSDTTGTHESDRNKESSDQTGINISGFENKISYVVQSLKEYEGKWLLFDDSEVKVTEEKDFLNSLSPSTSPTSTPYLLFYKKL
Sequence of Alpha-galactosidase A (Homo sapiens) (P06280 whole entry, looked up): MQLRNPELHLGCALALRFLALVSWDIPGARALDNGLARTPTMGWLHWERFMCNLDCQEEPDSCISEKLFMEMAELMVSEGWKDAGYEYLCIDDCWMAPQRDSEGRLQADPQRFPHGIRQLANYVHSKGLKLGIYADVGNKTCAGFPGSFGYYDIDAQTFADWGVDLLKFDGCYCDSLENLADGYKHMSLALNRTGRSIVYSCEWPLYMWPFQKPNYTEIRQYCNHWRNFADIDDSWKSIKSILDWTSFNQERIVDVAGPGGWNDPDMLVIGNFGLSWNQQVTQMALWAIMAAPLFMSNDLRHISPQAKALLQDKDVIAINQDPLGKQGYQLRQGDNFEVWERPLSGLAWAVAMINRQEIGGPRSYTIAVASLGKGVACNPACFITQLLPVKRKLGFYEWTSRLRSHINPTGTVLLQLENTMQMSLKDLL
Sequence of Cytochrome P450 2C9 (Homo sapiens) (P11712 whole entry, looked up): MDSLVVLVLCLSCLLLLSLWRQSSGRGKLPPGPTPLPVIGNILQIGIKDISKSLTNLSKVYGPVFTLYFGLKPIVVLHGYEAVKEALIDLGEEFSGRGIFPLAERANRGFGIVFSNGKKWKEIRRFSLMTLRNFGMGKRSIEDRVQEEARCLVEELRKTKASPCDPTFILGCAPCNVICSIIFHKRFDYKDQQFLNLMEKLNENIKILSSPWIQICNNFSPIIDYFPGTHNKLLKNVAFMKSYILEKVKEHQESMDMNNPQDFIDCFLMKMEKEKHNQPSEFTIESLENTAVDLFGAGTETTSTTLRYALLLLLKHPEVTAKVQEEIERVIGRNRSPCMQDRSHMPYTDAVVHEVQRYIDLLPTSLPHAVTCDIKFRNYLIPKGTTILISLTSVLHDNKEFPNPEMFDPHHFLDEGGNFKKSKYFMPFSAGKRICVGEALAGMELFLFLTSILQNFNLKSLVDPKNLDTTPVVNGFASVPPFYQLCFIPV
Sequence of Guanine nucleotide-binding protein G(i) subunit alpha-1 (Homo sapiens) (P63096 whole entry, looked up): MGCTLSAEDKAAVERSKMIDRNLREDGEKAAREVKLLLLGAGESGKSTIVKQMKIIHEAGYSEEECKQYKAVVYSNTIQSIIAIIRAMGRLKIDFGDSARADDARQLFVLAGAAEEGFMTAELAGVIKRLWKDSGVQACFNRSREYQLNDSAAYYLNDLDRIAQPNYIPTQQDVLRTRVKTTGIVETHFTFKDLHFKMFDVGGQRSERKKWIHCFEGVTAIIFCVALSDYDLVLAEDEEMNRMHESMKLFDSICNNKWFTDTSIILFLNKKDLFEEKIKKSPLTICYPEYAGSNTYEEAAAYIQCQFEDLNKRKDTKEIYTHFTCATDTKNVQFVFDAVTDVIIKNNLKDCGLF

C[C@H](NC[C@H](O)CP(=O)(O)CC1CCCCC1)c1ccc(Cl)c(Cl)c1
17.2%: max response [7, 21]
active: Potency [1] 39.8 µM
9.04%: max response [7, 20]
inactive: Potency [2] > 46 µM | Potency [3] > 46 µM | Potency [4] | Potency [5] | Potency [6] | activity change, negative = inhibition ([7]; at 57.5 µM (top of the series)) 4.93% | Potency [8] | Potency [9] | Potency [10] | Potency [11]

COc1cc(N)c(Cl)cc1C(=O)CCC1CCN(CCNS(C)(=O)=O)CC1
24.1%: max response [7, 20]
32.4%: max response [7, 21]
inactive: Potency [1] | Potency [2] > 46 µM | Potency [3] > 46 µM | Potency [4] | Potency [6] | activity change, negative = inhibition ([7]; at 57.5 µM (top of the series)) 6.39% | Potency [8] | Potency [9] | Potency [10] | Potency [11]
active: Potency [12] 0.251 µM

C=C[C@@]1(C)CC(=O)[C@@]2(O)[C@@]3(C)[C@@H](O)CCC(C)(C)[C@@H]3[C@H](O)[C@H](OC(C)=O)[C@@]2(C)O1
active: Potency [1] 31.6 µM
13.9%: max response [7, 20]
inactive: Potency [2] > 46 µM | Potency [3] > 46 µM | Potency [4] | activity change, negative = inhibition ([7]; at 57.5 µM (top of the series)) -0.114% | Potency [8] | Potency [9] | Potency [10] | Potency [11]
18.7%: max response [7, 21]

C[C@@H](CCc1ccc(O)cc1)NCCc1ccc(O)c(O)c1
1.22%: max response [7, 20]
inactive: activity change, negative = inhibition ([13]; at 17.2 µM (top of the series)) 1.11% | activity change, negative = inhibition ([13]; at 38 µM (top of the series)) -3.98% | activity change, negative = inhibition ([14]; at 17.2 µM (top of the series)) -17.4% | activity change, negative = inhibition ([14]; at 38 µM (top of the series)) -12.7% | activity, negative = inhibition ([15]; at 17.2 µM (top of the series)) 13.9% | activity, negative = inhibition ([15]; at 38 µM (top of the series)) -16.8% | Potency [2] > 46 µM and > 20.6 µM | Potency [3] > 46 µM and > 20.6 µM | Potency [4] | Potency [5] | outcome [16] | Potency [6] | outcome [17] | outcome [18] | outcome [19] | activity change, negative = inhibition ([7]; at 25.7 µM (top of the series)) 0.472% | Potency [8] | Potency [9] | Potency [10] | Potency [11]
2.79%: max response [7, 21]
